# Data from PubChem BioAssay AID2130 (The Scripps Research Institute Molecular Screening Center, 2009).
# Among all 320,000 compounds or so, about 1,700 (0.53%) were called active.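 How the source made its calls: active means inhibition above the campaign mean of all compounds plus 3 SD (cut at about 26% in these data); inactive means the rest.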 Only a selection was taken, and actives are over-represented in it overall.
# Target: Protein phosphatase methylesterase 1 (Homo sapiens) (UniProt Q9Y570)
# Assay: PME-1 inhibitors via competitive probe labeling, primary screen, biochemical, fluorescence polarization, FP-Rh probe, HTS (AID 2130);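 further: competitive labeling of PME-1 active site by serine hydrolase directed probe; 0% = PME-1 with DMSO and 100% = wells lacking PME-1 enzyme; inhibitors block probe labeling so polarization falls and inhibition rises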
# Settings: recombinant PME-1, FP-Rh probe fluorescence polarization; at 5.9 µM; active compounds read high
# Sequence of Protein phosphatase methylesterase 1 (Homo sapiens) (Q9Y570 whole entry, looked up): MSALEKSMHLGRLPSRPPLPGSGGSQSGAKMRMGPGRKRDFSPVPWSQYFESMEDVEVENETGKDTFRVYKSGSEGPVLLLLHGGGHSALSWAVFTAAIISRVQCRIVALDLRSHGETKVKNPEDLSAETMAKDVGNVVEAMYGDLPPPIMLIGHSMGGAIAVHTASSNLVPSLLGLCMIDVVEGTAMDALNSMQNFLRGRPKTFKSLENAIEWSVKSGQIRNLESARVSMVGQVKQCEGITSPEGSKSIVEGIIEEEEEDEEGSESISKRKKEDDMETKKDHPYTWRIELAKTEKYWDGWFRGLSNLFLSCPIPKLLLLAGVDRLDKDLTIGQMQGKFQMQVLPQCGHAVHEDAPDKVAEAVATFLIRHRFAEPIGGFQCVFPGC
row,Structure (SMILES),inhibition
1,COc1ccc(CN(Cc2ccc(OC)cc2)C(=O)c2cccs2)cc1,4.18% (inactive)
2,Nc1c(N(Cc2ccco2)C(=O)c2cccc(F)c2)c(=O)[nH]c(=O)n1Cc1ccccc1,3.17% (inactive)
3,CC(=O)Nc1cccc(Nc2nc(-c3cccs3)nc3ccccc23)c1,-31.9% (inactive)
4,COc1ccc(NC(C(=O)Nc2cccc(C(C)=O)c2)c2ccccc2)cc1 (stereo not given),34.5% (active)
5,O=C(NC(=S)Nc1ncccn1)c1ccccc1Br,-6.82% (inactive)
6,Cc1cc(C)c(C2C3=C(Nc4c2c(C)nn4-c2ccccn2)c2ccccc2C3=O)c(C)c1 (stereo not given),-4.18% (inactive)
7,Cc1cc(NC(=O)COc2ccccc2C#N)no1,-1.79% (inactive)
8,Cc1ccc(-c2ccnc3[nH]n(-c4ccccc4)c(=O)c23)cc1,-2.99% (inactive)
9,CN(Cc1ccccc1)C(=O)c1ccc(NC2=NC3CS(=O)(=O)CC3S2)cc1 (stereo not given),0.07% (inactive)
10,CN(CCc1ccccn1)S(=O)(=O)c1ccc2c3c(cccc13)C(=O)N2,7.3% (inactive)
11,O=c1[nH]n(-c2ccc([N+](=O)[O-])cc2)c(=O)c2ccccc12,26.6% (active)
12,CC(=O)Nc1nc(C)c(-c2csc(Nc3ccc(S(N)(=O)=O)cc3)n2)s1,-2.64% (inactive)
13,CCOC(=O)c1ccc(Nc2cc3ccccc3c(=O)[nH]2)cc1,51.5% (active)
14,COc1ccc(C2Nc3ccccc3C(=O)N2Cc2ccccc2)cc1Cn1nnc2ccccc21 (stereo not given),8.54% (inactive)
15,CONC(=O)c1cc(OCC(F)(F)F)ccc1OCC(F)(F)F,-6.8% (inactive)
16,O=C(NCCc1ccccn1)c1nc(Cn2cc([N+](=O)[O-])cn2)no1,-4.02% (inactive)
17,Nc1nonc1-n1nnc(C(=O)N/N=C/C2CCCCC2)c1-c1ccccc1,2.24% (inactive)
18,O=C(NCCCN1CCCCC1)C1CC(=O)N(CCc2ccccc2)C1 (stereo not given),0.2% (inactive)
19,COc1cc(/C=N/NC(=O)c2ccc(N3CCCC3=O)cc2)ccc1O,5.91% (inactive)
20,Cc1c(C(=O)N2CCCC2)c(S(=O)(=O)NCC(C)c2ccccc2)c(C)n1C (stereo not given),4.76% (inactive)
21,COc1ccnc(Oc2ccccc2)c1-c1ncn[nH]1,3.26% (inactive)
22,COc1ccc(/C=N/Nc2ncnc3sc4c(c23)CCCC4)cc1O,29.7% (active)
23,CCCOc1ccc(CNC(=O)C2CCN(c3nn4c(=O)cc(C)nc4s3)CC2)cc1,-0.67% (inactive)
24,CC1CCC(NC(=O)CN(C)S(=O)(=O)c2ccc3c(c2)c(=O)n(C)c(=O)n3C)CC1 (stereo not given),0.21% (inactive)
25,CCC(=O)c1ccc(OCC(=O)Nc2ccc3nc(C)sc3c2)cc1,-15.4% (inactive)
